Test results published in the supplement of paper PMC7595190.

Tested on: MV4-11
Experiment: CellTox Green cytotoxicity fluorescence relative to DMSO vehicle (fold of vehicle RFU); higher = more cell death (loss of membrane integrity), active = 2 or more
Experimental: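 Paediatric AML cell lines (MV4-11, CMK, Kasumi-1; 4x10^4 cells/well, 96-well) treated with single compounds from the Selleckchem apoptosis library at 0.01, 0.1 and 1 µM. Cytotoxicity was read with CellTox Green (RFU, Ex 485/Em 520) at 24, 48 and 72 h and normalised to the 0.1% DMSO vehicle. Normalised RFU >= 2 was taken as a successful, cell-killing treatment.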

Measured: CellTox Green cytotoxicity fluorescence

NS(=O)(=O)C#Cc1ccccc1 [Pifithrin-m]
inactive: 0.01 µM, 24 h 0.989 | 0.01 µM, 48 h 1 | 0.01 µM, 72 h 1 | 0.1 µM, 24 h 0.994 | 0.1 µM, 48 h 0.987 | 0.1 µM, 72 h 0.979 | 1 µM, 24 h 1.02 | 1 µM, 48 h 1.02 | 1 µM, 72 h 1.03

Nc1cccc2c1CN(C1CCC(=O)NC1=O)C2=O (stereo not given) [Lenalidomide]
inactive: 0.01 µM, 24 h 0.939 | 0.01 µM, 48 h 0.942 | 0.01 µM, 72 h 0.935 | 0.1 µM, 24 h 0.943 | 0.1 µM, 48 h 0.929 | 0.1 µM, 72 h 0.915 | 1 µM, 24 h 0.952 | 1 µM, 48 h 0.958 | 1 µM, 72 h 0.944

CC(C)c1cc2c(N3CCN(C4=NCC(C)(C)S4)CC3)ncnc2s1 [MI-3 (Menin-MLL Inhibitor)]
inactive: 0.01 µM, 24 h 0.931 | 0.01 µM, 48 h 0.933 | 0.01 µM, 72 h 0.927 | 0.1 µM, 24 h 0.883 | 0.1 µM, 48 h 0.889 | 0.1 µM, 72 h 0.876 | 1 µM, 24 h 0.961 | 1 µM, 48 h 0.951 | 1 µM, 72 h 0.95

CCN(CC)CCNC(=O)c1c(C)[nH]c(/C=C2\C(=O)Nc3ccc(F)cc32)c1C [Sunitinib]
inactive: 0.01 µM, 24 h 1.02 | 0.01 µM, 48 h 1.06 | 0.01 µM, 72 h 1.04 | 0.1 µM, 24 h 1.09 | 0.1 µM, 48 h 1.42 | 0.1 µM, 72 h 1.78 | 1 µM, 24 h 1.11 | 1 µM, 48 h 1.44 | 1 µM, 72 h 1.72

COc1cc(C(=O)N2CCC(N3CCN(C)CC3)CC2)ccc1Nc1ncc2c(n1)N(C)c1ccccc1C(=O)N2C
inactive: 0.01 µM, 24 h 1.02 | 0.01 µM, 48 h 1.01 | 0.01 µM, 72 h 1.02 | 0.1 µM, 24 h 1.02 | 0.1 µM, 48 h 1.03 | 0.1 µM, 72 h 1.08 | 1 µM, 24 h 1.02 | 1 µM, 48 h 1.29 | 1 µM, 72 h 1.62
